KCNQ2 inh: rat KCNQ2 potassium channel inhibitors, primary screen, cell-based, CHO-K1, FluxOR thallium flux, B-score. Potassium voltage-gated channel subfamily KQT member 2 (Rattus norvegicus), O88943. 20 min; hits give low values. B-score at 10 µM. hit rate 1.1% among 310,000. AID 2156, 2009;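 active = fluorescence ratio B-score at most minus 3 library SDs, with starting brightness B-score within 2 library SDs, cut at about -5.5 in these data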
KCNQ2 pot: potentiators of rat KCNQ2 potassium channel; CHO-K1 KCNQ2, FluxOR thallium flux fluorescence; hits give high values; B-score at 10 µM; hit rate 0.54% among 310,000;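 active = fluorescence ratio B-score at least 3 SD of library B-scores, with initial fluorescence B-score within 3 of them, cut at about 5.3 in these data; same plate scores as AID 2156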;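 note: B-score of peak minus minimum over baseline fluorescence ratio after K+ and Tl+ stimulus; positive B-score means potentiation of KCNQ2 with more thallium influx and brighter signal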
Kir21 conf inh: mouse Kir2.1 channel blockers, retest, confirmation, cell-based, FluxOR thallium flux, duplicate | shares compounds with KCNQ2 pot | Kir2.1-expressing cells, FluxOR thallium flux fluorescence; hits give low values | Tl flux remaining, % of negative control (hits give low values), % at 10 µM | hit rate 41% among 2,300 | AID 2032, 2009;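 active = Primary-screen hit whose thallium flux fell at least 3 control SD below untreated wells in both duplicates, with normal baseline fluorescence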;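 note: 0% = blank wells without stimulus and 100% = stimulated no-compound controls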
Target sequence (P35561 whole entry, looked up): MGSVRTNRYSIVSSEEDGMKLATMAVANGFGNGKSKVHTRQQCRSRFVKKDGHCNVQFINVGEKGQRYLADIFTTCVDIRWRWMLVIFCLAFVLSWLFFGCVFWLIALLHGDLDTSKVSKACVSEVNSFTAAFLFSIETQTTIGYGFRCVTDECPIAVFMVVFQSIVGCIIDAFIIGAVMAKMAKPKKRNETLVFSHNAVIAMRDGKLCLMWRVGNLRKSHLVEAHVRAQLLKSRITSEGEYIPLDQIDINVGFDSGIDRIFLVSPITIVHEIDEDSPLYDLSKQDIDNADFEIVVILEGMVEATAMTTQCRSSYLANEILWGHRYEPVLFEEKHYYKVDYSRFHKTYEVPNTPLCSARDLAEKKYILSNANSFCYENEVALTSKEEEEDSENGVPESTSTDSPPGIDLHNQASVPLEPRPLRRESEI
HEK293 Tl flux: counter-screen for Kir2.1 inhibitors: effect in parental HEK293 cells. FluxOR signal as % of negative control (100 = no effect), % at 10 µM. FluxOR thallium flux fluorescence; 0% = unstimulated blank wells. AID 2105. shares compounds with KCNQ2 pot. hit rate 19% among 2,300;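 active = dye signal at least 3 control SD above or below untreated wells in both duplicates, raw fluorescence within 3, either direction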;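 note: percent is based on the flux ratio of peak minus minimum fluorescence over baseline F0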
CHO-K1 Tl ctr: nonspecific thallium flux increase in parental CHO-K1, confirmation, counter-screen for KCNQ2 potentiator project, cell-based, FluxOR thallium flux, duplicate; parental CHO-K1 cells, FluxOR thallium flux fluorescence; zero = vehicle mean+3SD, 100% = vehicle-minus-blank window; hit rate 43% among 1,200; shares compounds with KCNQ2 pot; activity increase over 3SD of controls, % at 10 µM; AID 2282, 2010;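 active = signal rise of at least 3 SD above the untreated control mean, in both duplicate wells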;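 note: counter screen of KCNQ2 potentiator hits so any rise reflects channel-independent effects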
KCNQ1 pot spec: human KCNQ1 channel potentiation off-target, confirmation, selectivity assay for KCNQ2 potentiator project, cell-based, CHO, FluxOR thallium flux; shares compounds with KCNQ2 pot; CHO KCNQ1 stable, FluxOR thallium flux fluorescence; beyond 3SD, as % of vehicle-control signal; activation over 3SD threshold, % at 10 µM; hit rate 28% among 1,200;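 active = fluorescence ratio rise of at least 3 SD of vehicle wells above their mean, in both replicate wells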;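 note: 0% = vehicle mean plus 3 SD and 100% = vehicle minus unstimulated blank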
KCNQ2 pot confirm: rat KCNQ2 channel potentiators, confirmation, cell-based, CHO, FluxOR thallium flux, duplicate | CHO-KCNQ2 cells, FluxOR thallium flux fluorescence | AID 2287, 2010 | shares compounds with KCNQ2 pot | potentiation, less the hit threshold, % at 10 µM | hit rate 68% among 1,200;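 active = fluorescence ratio rising 3 SD or more over the vehicle control mean in both replicates, plus primary screen hit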;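 note: peak minus minimum thallium fluorescence divided by baseline after K/Tl stimulus; 0% = vehicle mean plus 3 SD and 100% = vehicle minus unstimulated blank difference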
Kir2-1 sel: mouse Kir2.1 channel activation off-target, confirmation, selectivity assay for KCNQ2 potentiator project, cell-based, HEK293, FluxOR thallium flux; shares compounds with KCNQ2 pot; HEK293 Kir2.1, FluxOR thallium flux fluorescence; activity over 3SD threshold, % at 10 µM; hit rate 2% among 1,200; AID 2345, 2010;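 active = fluorescence ratio rise of at least 3 SD above the vehicle-control mean, seen in both replicates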;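 note: 0% = vehicle mean plus 3 SD and 100% = vehicle minus no-stimulus blank window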
KCNQ2 W236L MoA: potentiators of retigabine-insensitive KCNQ2 W236L, mechanism study for KCNQ2 potentiator project, cell-based, rat KCNQ2 W236L, CHO, automated patch clamp; hit rate 10% among 940; shares compounds with KCNQ2 pot; current increase over 3SD of negative controls (%), hits give high values, % at 25 µM; AID 2558, 2010; automated patch clamp current;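 active = current increase at least 3 SD of the untreated controls above them in both duplicate recordings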
* = called active by the depositor; i = inactive; . = not tested or not shown. Most compounds without a hit are left out; they make up all but 1.6% or so of the library.

SMILES	KCNQ2 inh	KCNQ2 pot	Kir21 conf inh	HEK293 Tl flux	others
C=CCCC(=O)NC1CCCc2c1cnn2-c1ccccc1F (configuration not stated)	i	.	.	.
N=c1n(CCN2CCCCC2)c2ccccc2n1CC(O)c1ccc(Cl)c(Cl)c1 (configuration not stated)	i	.	36.0%*	64.5%*
Cc1noc(C(=O)N2CCN(Cc3ccc4c(c3)OCO4)CC2)c1Cl	i	.	.	.
CCC1CCCCN1CCCNC(=O)c1ccc2c(c1)N(Cc1ccc(F)cc1)C(=O)c1ccccc1S2=O (configuration not stated)	i	.	.	.
CCn1c(=O)n(CC)c2cc(NC(=O)C(C)c3ccccc3)c(Br)cc21 (configuration not stated)	i	22.4*	i	i	CHO-K1 Tl ctr=-8.2;KCNQ1 pot spec=-24.2;KCNQ2 pot confirm=94.9*;Kir2-1 sel=-24.4;KCNQ2 W236L MoA=i
COc1ccc(S(=O)(=O)Nc2ccccc2SC)cc1C	i	.	54.0%*	i
Cc1c(Cl)cccc1NC(=O)CSC(N)=O	i	4.6	.	.
O=C(CSc1nc2ccc(Cl)cc2[nH]1)NCc1ccco1	i	0.53	.	.
COc1ccc(-c2cn3cccnc3n2)cc1F	i	.	.	.
O=c1[nH]cc(N=Cc2cc(Cl)cc(Cl)c2O)c(=O)[nH]1	i	8.31*	i	i	CHO-K1 Tl ctr=15.0*;KCNQ1 pot spec=18.0*;KCNQ2 pot confirm=23.7*;Kir2-1 sel=-11.9;KCNQ2 W236L MoA=i
CCOC(=O)C1(Cc2cccc(Cl)c2)CCCN(C(=O)CN2C(=O)CSC2=O)C1 (configuration not stated)	i	.	.	.
COc1cccc(CNC(=O)CSCc2cnn(-c3ccccc3)c2-n2cccc2)c1	i	.	i	i
Cc1cc(C)c(OCCCNC2CCCC2)c(Br)c1	i	1.39	.	.
Cc1ccc(Oc2ccc(C(F)(F)F)cc2[N+](=O)[O-])c([N+](=O)[O-])n1	i	.	.	.
Cc1cccc(C(=O)OCC(=O)NCCCc2ccccc2)c1	i	.	.	.
O=C(Nc1ccc(F)cc1)c1ccc(CSc2ccc(Cl)cc2)o1	i	7.19*	i	i	CHO-K1 Tl ctr=2.2*;KCNQ1 pot spec=90.1*;KCNQ2 pot confirm=-9.1;Kir2-1 sel=-43.8;KCNQ2 W236L MoA=i
CC(=O)OC1=C(C#N)Cn2ccc3cccc1c32	i	1.94	55.0%*	i
CCc1ccc(S(=O)(=O)NCCOc2cccc3cccnc23)cc1	i	.	69.5%*	i
CC(C)CNC(=O)c1c2c(nc3ccccc13)-c1ccccc1CC2	i	.	.	.
CCOC(=O)CSc1nnc(-c2cc(OC)c(OC)c(OC)c2)o1	i	0.1	.	.
Cc1ccc(NC(=O)/C(=C/c2ccco2)c2ccccc2)c(C)c1	i	.	.	.
CCNC(=O)CN(c1ccc(Oc2ccccc2)cc1)S(=O)(=O)c1ccccc1	i	.	.	.
CCc1ccc(-c2cc(C(=O)N/N=C/c3ccco3)[nH]n2)cc1	i	1.28	.	.
CCCCCCCCNC(C)C(O)c1ccc(SC(C)C)cc1 (configuration not stated)	i	6.84*	.	.	CHO-K1 Tl ctr=-55.8;KCNQ1 pot spec=-20.1;KCNQ2 pot confirm=-46.2;Kir2-1 sel=-61.6
Cc1sc2nc[nH]c(=O)c2c1-c1ccc(F)cc1	i	1.07	.	.
SMILES	KCNQ2 inh	KCNQ2 pot	Kir21 conf inh	HEK293 Tl flux	others
COc1cccc(NC(=S)N2c3ccccc3CC2C)c1 (configuration not stated)	i	1.57	.	.
O=C(CN1C(=O)COc2ccccc21)NCCCN1CCCCC1	i	.	.	.
C=CCn1c(CCCNC(=O)C(C)(C)C)nc2ccccc21	i	1.16	.	.
O=C(NCCNCc1ccc(F)cc1)c1ccco1	i	1.18	.	.
O=c1c(O)c(-c2cccs2)oc2ccccc12	i	12.5*	i	i	CHO-K1 Tl ctr=9.6*;KCNQ1 pot spec=-32.7;KCNQ2 pot confirm=65.6*;Kir2-1 sel=-35.6;KCNQ2 W236L MoA=i
CC1CCN(C(=O)C(Cc2ccccc2)n2cccc2)CC1 (configuration not stated)	i	.	.	.
CCCCn1c(-c2cccs2)nc2oc3ccccc3c(=O)c2c1=O	i	0.86	.	.
Cc1cc(-n2cnc(-c3cn[nH]c3C)n2)no1	i	.	.	.
CCOc1cc(CNc2ccc(N(C)C)cc2)cc(Br)c1OCC(=O)NC(C)(C)C	i	.	.	.
O=C(NCc1ccco1)c1ccccc1-c1ccc(C(F)(F)F)cc1	i	6.09*	i	i	CHO-K1 Tl ctr=-8.1;KCNQ1 pot spec=23.0*;KCNQ2 pot confirm=1.0*;Kir2-1 sel=-39.0;KCNQ2 W236L MoA=i
CCOc1ccccc1N(CC(=O)NCCSc1ccccc1)S(C)(=O)=O	i	.	.	.
CC(=O)Nc1sc2c(c1C(c1ccccc1Cl)N1CCN(CCO)CC1)CCCC2 (configuration not stated)	i	5.29*	.	.	CHO-K1 Tl ctr=-35.7;KCNQ1 pot spec=-18.3;KCNQ2 pot confirm=37.7*;Kir2-1 sel=-62.2;KCNQ2 W236L MoA=i
CCN1CCN(C(c2cccs2)C(C)NC(=O)c2cccnc2)CC1 (configuration not stated)	i	0.01	.	.
COc1ccccc1N1CCN(/N=C\c2ccccc2)CC1	i	.	.	.
O=C(Nc1ccccc1)NC1CCCCC1	i	0.04	.	.
Oc1ccc(Nc2nc(N3CCCC3)c3ccccc3n2)cc1	i	.	47.5%*	i
Cc1cccc(C)c1N(Cc1ccccc1F)S(C)(=O)=O	i	.	.	.
CC(C)n1c(SCC(=O)N2CCN(C)CC2)nc2c1c(=O)n(C)c(=O)n2C	i	0.76	.	.
Cc1ccc(SCCc2ccc(C)nc2)cc1	i	0.88	.	.
O=C1NC(=S)S/C1=C\c1ccc2ccccc2c1	i	11*	i	i	CHO-K1 Tl ctr=54.7*;KCNQ1 pot spec=-12.5;KCNQ2 pot confirm=41.8*;Kir2-1 sel=-37.8;KCNQ2 W236L MoA=i

Source: PubChem (Johns Hopkins Ion Channel Center)
